Screening data deposited in PubChem by several laboratories.
PrP UTR inh – suppresses PrP 5' UTR mRNA reporter expression. cell-based PrP 5' UTR mRNA reporter, plate reader. inhibition, % (concentration not given with the values). 340,000 compounds, 0.35% hits; in the data active = inhibition above about 52%; note: 0 = median of the neutral control wells
PfHsp40 rescue – rescue of PfHsp40-mediated yeast toxicity; S. cerevisiae expressing PfHsp40, growth rescue, ATP luminescence; growth rescue, % at 12.5 µM; AID 504582; 340,000 compounds, 0.68% hits; in the data active = growth rescue above about 28%, passing the limit was not always enough;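 note: yeast W303a lacking pdr1 and pdr3 grown in galactose medium; growth measured after three days at 30 °C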
Vc quorum ag-1 – quorum light induction in luxS cqsA deficient V. cholerae | 350,000 compounds, 0.16% hits | activation, % at 18.7 µM | V. cholerae BH1578 lux reporter, luminescence, 6 h; in the data active = activation mostly above about 9.7%, no sharp cut-off
PrPC surface inh – reduces human prion protein on the cell surface. 370,000 compounds, 0.43% hits. inhibition, % at 13.8 µM. AID 720596. cell surface PrPC, TR-FRET read-out; in the data active = inhibition above about 24%; note: 0% = median of the test wells and 100% = reference compound wells
SARS 3CLpro inh – SARS-CoV 3CLpro protease inhibition | P0C6X7 | recombinant SARS-CoV 3CLpro, quenched FRET peptide cleavage | inhibition, % at 6 µM | 290,000 compounds, 0.14% hits | AID 1706; in the data active = inhibition above about 12%
SSB-PriA inh – blocks PriA binding to SSB C-terminal tail; AID 1272365; inhibition, % at 33 µM; 430,000 compounds, 0.6% hits; AlphaScreen SSBct-PriA binding, biotinylated peptide; in the data active = inhibition mostly above about 37%, no sharp cut-off; inactive = mostly below about 20%;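 note: plate controls were negative control peptide for no effect and reference peptide for full effect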
PrP UTR cherry – prion 5' UTR mRNA inhibition, cherry-pick retest; shares compounds with PrP UTR inh; cell-based prion protein 5' UTR reporter, plate reader; inhibition, % at 2.5 µM; 1,100 compounds, 48% hits; AID 504592; in the data active = inhibition above about 54%
Vc quorum ag-2 – inducers of V. cholerae quorum light production without autoinducers; shares compounds with Vc quorum ag-1; V. cholerae BH1578 lux reporter, luminescence, 6 h; activation, % at 50 µM; 620 tested, under 10 active; call rule not given here
PrPC confirm – cell surface PrPC inhibition, TR-FRET confirmation. shares compounds with PrPC surface inh. cell surface PrPC level. inhibition, % at 13.8 µM. 1,500 compounds, 65% hits. AID 743200; in the data active = inhibition above about 25%
LD9 cytotox – LD9 cell cytotoxicity, PrPc inhibitor counter-screen. shares compounds with PrPC surface inh. inhibition, % at 13.8 µM. LD9 cells cytotoxicity, luminescence viability. 1,500 compounds, 29% hits. AID 743201; in the data active = inhibition above about 9.5%
Active calls of the source: *; i = inactive; . = no result given; + = active, no number. Rows were chosen to be rich in hits. Some 1.6% of all compounds tested hit in one or more screens of this group.

SMILES	PrP UTR inh	PfHsp40 rescue	Vc quorum ag-1	PrPC surface inh	SARS 3CLpro inh	SSB-PriA inh	Vc quorum ag-2	others
CC1=CC2OC3CC4OC(=O)C=CC=CC(C(C)O)OCC(O)C(C)CC(=O)OCC2(CC1O)C4(C)C31CO1 (stereo unspecified)	95.3*	.	i	88.1*	.	-17.0	.	PrP UTR cherry=95.3*;PrPC confirm=98.8*;LD9 cytotox=60.2*
Cc1ccccc1-c1nnc2n1N=C(c1ccc(O)c(O)c1)CS2	.	.	.	-7.6	.	.	.
O=C(O)c1ccc(COc2ccc(CO)cc2Cl)cc1	-62.2	-0.7	-1.0	0.1	-1.9	-10.3	.
CCC(C)(C)c1ccc(OCCCC[n+]2ccc(C)cc2)c(C(C)(C)CC)c1	.	.	.	11.7	0.3	1.6	.
CCN1CCN(c2nc3ccc(OC(=O)c4ccc(S(=O)(=O)N5CCCC5)cc4)cc3s2)CC1	.	.	.	.	.	-14.0	.
CC(=O)c1ccc(NC(=O)COc2ccccc2C(=O)Nc2ccccc2)cc1	-7.1	-1.7	140.3*	-5.0	3.0	6.4	0.2
Cc1ccc(N2C(=O)C(CN(C)C)C2c2ccccc2)cc1 (stereo unspecified)	2.1	-0.2	16.7*	-5.9	2.6	7.7	2.1
CC(=NNC(=O)COc1ccccc1-c1ccccc1)c1ccccn1	.	.	.	.	.	0.6	.
COc1ccc(CCNC(=O)c2ccc(Cl)cc2Cl)cc1	-21.1	2.3	27.8*	-1.3	1.4	-7.8	0.1
CCC(=O)N1CCc2ccc(NC(=O)CCc3ccccc3)cc2C1	.	.	.	.	.	-9.0	.
O=C(NCCOc1ccc(F)cc1)c1cc2ccccc2oc1=O	.	.	.	.	.	-4.0	.
Cc1cc(Cl)ccc1OCC(=O)OCC(=O)NC1CCS(=O)(=O)C1 (stereo unspecified)	-26.0	-0.8	14.3	-2.4	.	8.7	-0.2
Cc1ccccc1-n1nnnc1-c1ccccc1	-5.7	0.0	26.8	-2.2	1.7	-10.7	0.1
COc1ccc(CNC(=O)c2cc(-n3cnnc3)ccc2Cl)cc1	-22.6	1.1	25.0*	-3.8	-2.1	-6.4	0.4
COC(=O)c1cc(NC(=O)C2CC=CCC2C(=O)O)cc(C(=O)OC)c1 (stereo unspecified)	-20.8	-1.4	7.6*	3.2	6.2	-16.1	1.0
CCCOc1ccc(C2C(C(=O)c3ccc(C)o3)=C(O)C(=O)N2CCN2CCOCC2)cc1OC (stereo unspecified)	-8.1	0.6	16.7*	-3.8	1.1	-15.7	200.0
CCCCCCCCCCCCN1[C@@H](CC(=O)OC)c2cc(C(F)(F)F)ccc2S1(=O)=O	-20.0	4.4	-1.4	1.1	.	-10.8	.
O=C(NC(=S)N1CCc2ccccc21)c1ccccc1Br	-27.0	2.6	-0.2	9.2	1.6	1.9	.
CC(C)(C)NC(=S)NN=Cc1ccc(-c2ccc([N+](=O)[O-])cc2)o1	.	.	.	.	.	11.3	.
O=S(=O)(Cc1ccc(Cl)cc1)N1CCN(Cc2ccccc2)CC1	-8.4	-1.2	122.4*	.	4.2	-5.3	0.1
O=C(O)c1cccc2c1C(=O)c1ccc(Cl)cc1S2(=O)=O	-18.6	0.2	-0.3	-30.7	.	-10.1	.
COCc1[nH]nc2c1C(c1ccsc1)C(C#N)=C(N)O2 (stereo unspecified)	-26.2	-1.3	-0.2	-5.5	-0.4	-19.2	.
O=C(NCc1cccs1)C(=O)NC[C@@](O)(c1ccccc1)C1CC1	.	.	.	.	.	-9.0	.
O=C(c1ccc(CS(=O)(=O)c2ccc(Br)cc2)o1)N1CCOCC1	-16.8	-0.5	-0.4	-3.4	0.3	-0.5	.
Cn1c2ccccc2c(=O)c2ccc(C#CC3(N)CCCCC3)cc21	-11.1	-0.6	4.5	2.2	-6.2	-25.8	.
COP(=O)(OC)c1nc(-c2cccc3ccccc23)oc1N1CCCCC1	-37.7	-1.7	-0.6	3.3	0.3	-10.3	.
COc1cc(NC(=O)C2=C(C)OCCS2)c(Cl)cc1C(=O)NCCN(C)C	6.1	0.1	34.2*	4.6	-5.4	13.1	0.7
COc1cc([C@@H]2c3cc4c(cc3[C@@H](O[C@@H]3O[C@@H]5CO[C@@H](C)O[C@H]5[C@H](O)[C@H]3O)[C@H]3COC(=O)[C@H]23)OCO4)cc(OC)c1O	-2.8	-0.1	0.2	-3.7	.	-6.3	.
Cc1ccc(Oc2ccc(Cl)cc2NC(=O)c2cnccn2)cc1	-9.8	0.2	16.7*	0.8	-1.4	-14.4	0.1
